# Measured values from publication PMC5540273 (PLoS ONE, 2017).
# Legend:
# Conditions in all cases: concentration: 1 μM, replicates: in singlicate; n = 1
# [1] = system: JAK1(JH2domain-pseudokinase)
# [2] = system: JAK2(JH1domain-catalytic)
# [3] = system: JAK3(JH1domain-catalytic)
# [4] = system: T1, JNK1
# T1 construct: gene MAPK8
# [5] = system: T2, JNK2
# T2 construct: gene MAPK9
# [6] = system: T3, JNK3
# T3 construct: gene MAPK10
# [7] = system: KIT-autoinhibited
# [8] = system: KIT
# [9] = system: LATS1
# [10] = system: LATS2
# [11] = system: LCK
# [12] = system: LIMK1
# [13] = system: LIMK2
# [14] = system: T4, LKB1
# T4 construct: gene STK11
# [15] = system: T5, LOK
# T5 construct: gene STK10
# [16] = system: LRRK2
# [17] = system: LTK
# [18] = system: LYN
# [19] = system: T6, LZK
# T6 construct: gene MAP3K13
# [20] = system: MAK
# 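Further: KINOMEscan kinase panel screen.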
SMILES,%Inh [1] [%],%Inh [2] [%],%Inh [3] [%],%Inh [4] [%],%Inh [5] [%],%Inh [6] [%],%Inh [7] [%],%Inh [8] [%],%Inh [9] [%],%Inh [10] [%],%Inh [11] [%],%Inh [12] [%],%Inh [13] [%],%Inh [14] [%],%Inh [15] [%],%Inh [16] [%],%Inh [17] [%],%Inh [18] [%],%Inh [19] [%],%Inh [20] [%]
CN(c1ccc(F)c(NC(=O)c2cccc(OC(C)(C)C#N)c2Cl)c1)c1ccc2nc(NC(=O)C3CC3)sc2n1,3,0,0,11,0,20,6,99.8,0,35,97.9,0,0,11,95.4,9,0,93.1,46,0
CCn1cnc2c(NCc3ccccc3)ncnc21 [SKF-96418],24,40,5,11,0,0,9,0,0,0,0,0,0,25,5,0,0,0,34,0
Nc1ncc(-c2cn[nH]c2)c2scc(-c3ccc4c(c3)CCN4C(=O)Cc3ccccc3)c12 [GSK2593067],0,43,0,13,12,2,12,100,0,55,96.5,17,49,2,98.6,52,67,80,0,10
CS(=O)(=O)c1cccc(CNc2nc(Nc3ccc4c(c3)CCC(=O)N4)ncc2C(F)(F)F)c1,94.3,99.6,100,49,27,48,30,44,0,0,0,0,0,34,0,16,0,16,0,0
O=C(Nc1n[nH]c2nc(-c3cccc(O)c3)ccc12)C1CC1 [SB-711805],21,29,0,25,8,5,13,30,0,1,25,0,0,14,15,0,12,5,0,0
Cl.O=C(Nc1ccc(Oc2ccc3[nH]c(NC(=O)c4ccco4)nc3c2)cc1)Nc1cc(C(F)(F)F)ccc1F [GW683134],0,43,0,15,33,0,1,100,30,0,98.4,17,0,0,99.7,65,74,70,0,19
Nc1ncc(-c2ccc3nccc(-c4ccncc4)c3c2)cc1S(=O)(=O)N1CCCCC1 [GSK1693850],14,0,0,35,18,29,0,44,21,0,24,0,22,0,7,0,6,16,0,16
O=C(Nc1c(F)cccc1F)c1cc(C(=O)c2ccccc2F)c[nH]1 [GSK1326180],0,0,0,4,17,0,0,9,0,0,8,3,0,0,28,6,0,0,0,0
Cl.Cl.NCC(NC(=O)c1cc(-c2cccnc2)c(-c2ccnc3[nH]ccc23)s1)c1ccccc1 (stereo not shown) [GSK1323434],0,31,79,44,61,41,0,19,0,11,33,0,0,22,0,0,0,0,77,21
COc1cccc(CC(=O)N2CCc3cc(-c4cn(C)c5ncnc(N)c45)ccc32)c1 [GSK2608899],0,0,0,4,16,3,11,100,0,10,34,0,35,4,98.5,0,36,22,0,2
CN1CCN(Cc2ccc(NC(=O)Nc3ccc(N(C)c4ccnc(Nc5ccc(CS(C)(=O)=O)cc5)n4)cc3)cc2)CC1.Cl [GW827654],84,99.9,98.5,92.7,76,88,61,100,20,37,82,27,31,17,99.9,0,46,70,42,34
O=C(Nc1n[nH]c2cc(-c3cccs3)ccc12)C1CC1 [SB-731284],22,40,0,57,33,48,39,58,0,5,0,6,0,10,17,0,0,0,0,0
COc1cccc(C2=C(Nc3cccc(O)c3)C(=O)NC2=O)c1 [SB-390771],0,15,94.2,46,50,28,0,15,0,1,11,9,18,0,0,0,6,24,0,25
Fc1cc(Cl)ccc1Nc1ccnc2cc(-c3ccc(CN4CCOCC4)o3)ccc12 [GW560109],0,35,0,29,23,15,22,100,0,0,97,0,0,0,62,70,57,76,0,7
COc1cc(Nc2nccc(N3CCC(NS(=O)(=O)c4ccc(NC(C)=O)cc4)CC3)n2)cc(OC)c1OC [GSK1379825],83,96.3,8,44,37,31,0,90,0,0,18,93,100,0,2,29,0,56,27,61
CC(C)NCC(Cc1ccccc1)NC(=O)c1cc(Br)c(-c2ccnc3[nH]ccc23)s1.Cl.Cl (stereo not shown) [GSK1383281],0,71,82,28,12,12,0,50,100,70,11,0,11,0,0,0,0,0,0,34
Cc1cc(-c2c(-c3ccc(F)cc3)ncn2CCCN2CCOCC2)nc(N)n1 [SB-222517],57,16,0,5,0,0,20,15,15,0,12,0,0,45,18,0,4,17,0,35
Cl.N#CCc1ccc(Nc2nccc(Nc3ccc(Oc4ccccc4)cc3)n2)cc1 [GW639905],0,85,0,38,31,23,0,97.4,5,0,90.6,25,11,0,0,58,42,62,0,20
COC(=O)Nc1nc2ccc(Oc3ccc(NC(=O)Nc4cc(C(F)(F)F)ccc4F)cc3)cc2[nH]1.Cl [GW654607],0,55,16,0,65,7,0,100,0,0,99.3,37,16,0,99.1,28,63,86,0,85
O=C(Nc1n[nH]c2nc(-c3ccccc3)ccc12)C1CC1 [SB-708999],0,17,51,16,6,6,0,8,6,0,9,0,31,0,30,0,0,21,2,38
